Measured values from the supplement of paper PMC8285479.
± gives the standard deviation of the averaged measurements. The full ranking holds about 1,900 compounds; the median of “normalised cell viability (NPI; 0 = phenylarsine oxide control, 1 = DMSO control)” is about 1, and the lowest 2% start at about 0.039. The list comes from a sample in which the lowest values are over-represented; it also holds similar structures and randomly drawn compounds.

System: NCI-H1944
Assay: normalised cell viability (NPI; 0 = phenylarsine oxide control, 1 = DMSO control) (fraction of DMSO control); NCI-H1944 is a non-small cell lung cancer line; higher = more viable cells (less compound toxicity)
Details: 6 days
[1] = glucocorticoid arm: hydrocortisone 2.75 uM co-treatment, compound 1 µM
[2] = glucocorticoid arm: hydrocortisone 2.75 uM co-treatment, compound 5 µM
[3] = glucocorticoid arm: hydrocortisone 2.75 uM pre-treated 2 days and continued, compound 1 µM
[4] = glucocorticoid arm: hydrocortisone 2.75 uM pre-treated 2 days and continued, compound 5 µM
[5] = glucocorticoid arm: vehicle, compound 1 µM
[6] = glucocorticoid arm: vehicle, compound 5 µM
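Note: CTB read-out in 384-well plates, triplicate wells, NPI normalised per plate against 1 µM phenylarsine oxide (0) and 0.1% DMSO (1) controls.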

Row | Structure (SMILES) | normalised cell viability [1] | normalised cell viability [2] | normalised cell viability [3] | normalised cell viability [4] | normalised cell viability [5] | normalised cell viability [6]
1 | CCS(=O)(=O)Nc1ccc2[nH]c(O)c(C(=Nc3ccc(CN4CCCCC4)cc3)c3ccccc3)c2c1 [Hesperadin] | 0.435 ± 0.035 | 0.396 ± 0.068 | 0.419 ± 0.087 | 0.51 ± 0.08 | 0.371 ± 0.08 | 0.218 ± 0.035
2 | CCCCCCCCCC(=O)NC(CN1CCOCC1)[C@H](O)c1ccccc1 (mixture of isomers) | 1.01 | 0.9997 ± 0.0096 | 1.02 ± 0.026 | 1.01 ± 0.024 | 1.01 | 0.997 ± 0.014
3 | CC(C)C[C@H](NC(=O)[C@H](CCc1ccccc1)NC(=O)CN1CCOCC1)C(=O)N[C@@H](Cc1ccccc1)C(=O)N[C@@H](CC(C)C)C(=O)[C@@]1(C)CO1 [Carfilzomib (PR-171)] | 0.0181 ± 0.0047 | 0.000755 ± 0.00097 | 0.777 ± 0.051 | 0.12 ± 0.025 | 0.0054 ± 0.0013 | -0.000926 ± 0.0006
4 | CC(C)C[C@H](NC(=O)[C@H](CCc1ccccc1)NC(=O)CN1CCOCC1)C(=O)N[C@@H](Cc1ccccc1)C(=O)N[C@@H](CC(C)C)C(=O)[C@@]1(C)CO1 [Carfilzomib] | 0.0119 ± 0.0019 | 0.198 ± 0.017 | 0.652 ± 0.035 | 0.986 ± 0.013 | 0.00203 ± 0.0017 | 0.0026 ± 0.00057
5 | CNC(=N)NCCC[C@H](N)C(=O)O [NG-Monomethyl-L-arginine acetate] | 1.001 ± 0.009 | 0.985 ± 0.022 | 1.001 ± 0.0081 | 0.879 ± 0.24 | 0.9883 ± 0.0097 | 0.991 ± 0.0079
6 | S=C=Nc1cccc(NC(=S)NCCCCNC(=S)Nc2cccc(N=C=S)c2)c1 | 1.04 ± 0.04 | 1.05 ± 0.015 | 1.02 ± 0.033 | 1.04 ± 0.032 | 1.017 ± 0.0058 | 1.003 ± 0.0058
7 | CCc1cccc(N(C)C(=N)Nc2cccc3ccccc23)c1 | 0.999 ± 0.027 | 0.918 ± 0.012 | 1.006 ± 0.0069 | 0.967 ± 0.013 | 1.003 ± 0.0064 | 1.01 ± 0.01
8 | COc1ccc2c(c1)c(CC(=O)O)c(C)n2Cc1ccc(F)cc1 [1-(4-Fluorobenzyl)-5-methoxy-2-methylindole-3-acetic acid] | 0.987 ± 0.014 | 0.977 ± 0.017 | 0.983 ± 0.028 | 0.982 ± 0.013 | 0.9717 ± 0.0076 | 0.974 ± 0.0027
9 | COC(=O)Nc1ccc(-c2nc(N3CCOCC3)c3cnn(C4CCN(C(=O)OC)CC4)c3n2)cc1 | 0.505 ± 0.038 | 0.753 ± 0.013 | 0.563 ± 0.029 | 0.769 ± 0.067 | 0.476 ± 0.02 | 0.924 ± 0.015
10 | CN(C)C1CCN(C(=O)c2ccc(NC(=O)Nc3ccc(-c4nc(N5CCOCC5)nc(N5CCOCC5)n4)cc3)cc2)CC1 | 0.231 ± 0.011 | 0.105 ± 0.0056 | 0.311 ± 0.026 | 0.147 ± 0.012 | 0.0929 ± 0.0075 | 0.0212 ± 0.0032
11 | CCn1nnc2c(N3CCOCC3)nc(-c3ccc(NC(=O)Nc4ccc(C(=O)N5CCN(C)CC5)cc4)cc3)nc21 | 0.201 ± 0.0067 | 0.375 ± 0.015 | 0.287 ± 0.01 | 0.543 ± 0.024 | 0.077 ± 0.01 | 0.22 ± 0.016
12 | C=CS(=O)(=O)NC1CCN(C(=O)CNc2cc(I)c(Cl)cc2OC)CC1 [K-Ras(G12C) inhibitor 9] | 1.03 ± 0.01 | 1.07 ± 0.029 | 1.04 | 1.04 ± 0.025 | 0.993 ± 0.0036 | 0.996 ± 0.014
13 | C[N+](C)(C)CC=O [Betaine aldehyde chloride] | 0.9877 ± 0.0021 | 0.993 ± 0.012 | 0.9913 ± 0.0081 | 0.993 ± 0.0085 | 0.9647 ± 0.0015 | 0.9803 ± 0.0015
14 | NC[C@@H](O)c1ccc(O)c(O)c1 [L(-)-Norepinephrine bitartrate] | 1 ± 0.018 | 0.971 ± 0.011 | 1 ± 0.021 | 0.968 ± 0.0085 | 0.98 ± 0.017 | 0.9767 ± 0.0011
15 | Nc1nc2c(nc(Br)n2C2OC3COP(=O)(O)O[C@@H]3C2O)c(=O)[nH]1 (stereo not given in full) [8-Bromo-cGMP sodium] | 1.023 ± 0.0058 | 1.02 | 1.02 ± 0.01 | 1 ± 0.028 | 1.01 ± 0.011 | 1.01 ± 0.015
16 | CCN(CC)CCCC(C)Nc1nc(C)cc(Nc2ccc3nc(C)cc(N)c3c2)n1 (stereo not given) | 0.845 ± 0.0082 | 0.444 ± 0.019 | 0.888 ± 0.01 | 0.688 ± 0.036 | 1 ± 0.013 | 0.119 ± 0.0062
17 | CCc1ccc(OCc2ccccc2C(=O)Nc2ccc3nc(C)cc(N)c3c2)cc1 | 1.04 ± 0.011 | 0.00134 ± 0.00041 | 1.05 ± 0.017 | 0.00123 ± 0.00019 | 1.023 ± 0.0058 | 0.00113 ± 0.0006
18 | Cc1cc([C@@H](C)Nc2ccccc2C(=O)O)c2nc(N3CCOCC3)cc(=O)n2c1 | 0.878 ± 0.043 | 0.764 ± 0.062 | 0.879 ± 0.023 | 0.791 ± 0.03 | 0.9667 ± 0.0091 | 0.899 ± 0.035
19 | CCCC(CCC)C(=O)NO [Valproic acid hydroxamate] | 1 ± 0.022 | 1.01 ± 0.022 | 1.01 ± 0.016 | 1.02 ± 0.016 | 0.9982 ± 0.0077 | 0.9988 ± 0.0092
20 | NC1CCN(O)C1=O (racemic) | 0.983 ± 0.011 | 0.999 ± 0.011 | 0.9857 ± 0.0051 | 0.984 ± 0.023 | 0.985 ± 0.013 | 0.98733 ± 0.00058
21 | CC(C)C[C@H](NC(=O)CNC(=O)c1cc(Cl)ccc1Cl)B1OC(=O)CC(CC(=O)O)(C(=O)O)O1 (stereo not given in full) | 0.98 ± 0.014 | 0.835 ± 0.018 | 1.047 ± 0.0058 | 1.04 ± 0.015 | 0.263 ± 0.024 | 0.0378 ± 0.0053
22 | CC(C)C[C@H](NC(=O)CNC(=O)c1cc(Cl)ccc1Cl)B(O)O | 0.978 ± 0.0095 | 0.886 ± 0.03 | 1.04 ± 0.01 | 1.04 ± 0.011 | 0.311 ± 0.032 | 0.0506 ± 0.0038
23 | CCCCCCCCCCCCCCCCCCNC(=O)OCC(COP(=O)([O-])OCC[n+]1ccsc1)OC (stereo not given) | 0.9967 ± 0.0035 | 1.02 ± 0.011 | 1.02 ± 0.024 | 1.01 ± 0.015 | 0.997 ± 0.0017 | 0.82 ± 0.33
24 | COc1ccc(CCNC[C@@H](O)c2ccc(O)cc2)cc1OC [R(-)-Denopamine] | 1.01 ± 0.01 | 1.017 ± 0.0058 | 1.02 ± 0.017 | 1.013 ± 0.0058 | 1.01 | 1.01 ± 0.014
25 | c1cncc(CN2CCC(n3ncc4c(N5CCOCC5)nc(-c5ccc6[nH]ccc6c5)nc43)CC2)c1 | 0.773 ± 0.022 | 0.532 ± 0.036 | 0.743 ± 0.027 | 0.615 ± 0.036 | 0.542 ± 0.035 | 0.24 ± 0.0038
